Active and inactive are the calls of the source. The rule behind the calls is not given here.

In the assay the target is Pantothenate synthetase (Mycobacterium tuberculosis (strain ATCC 25618 / H37Rv)) (UniProt P9WIL5). As to the kind of experiment: Coupled enzyme confirmation of inhibitors against recombinant Mtb PanC (AID 375).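 Note: 0% = full reaction with vehicle and 100% = no enzyme background.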 To be noted: coupled enzyme assay; at 10 µM, active compounds read high.
Chain of Pantothenate synthetase (Mycobacterium tuberculosis (strain ATCC 25618 / H37Rv)) (P9WIL5 whole entry, looked up): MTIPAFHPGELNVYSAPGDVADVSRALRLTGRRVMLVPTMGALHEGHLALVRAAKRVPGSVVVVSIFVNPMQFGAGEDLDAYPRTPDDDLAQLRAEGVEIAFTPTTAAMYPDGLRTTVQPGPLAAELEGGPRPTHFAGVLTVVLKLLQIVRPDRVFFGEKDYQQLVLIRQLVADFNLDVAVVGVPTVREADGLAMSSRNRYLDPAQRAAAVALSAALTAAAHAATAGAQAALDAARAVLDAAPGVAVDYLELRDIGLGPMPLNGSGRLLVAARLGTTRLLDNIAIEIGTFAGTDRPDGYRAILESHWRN
The inhibition is the drop in the measured response relative to a control, in per cent. As to `Cc1ccc(S(=O)(=O)Cn2nnnc2C(C(C)C)N2CCN(C(=O)c3ccco3)CC2)cc1` (stereo not given), the inhibition was 0% (inactive). To `COc1cc(C2C3=C(CC(C)(C)CC3=O)Nc3c2c(=O)[nH]c(=O)n3Cc2ccccc2)ccc1O` (stereo not given) belongs 4% (inactive); to `Brc1ccc(C2=Nn3c(nnc3-c3ccncc3)SC2)cc1`, 0% (inactive); to `O=C(O)CCn1c(SCc2ccccc2)nc2ccccc21`, 0% (inactive).

Take `O=c1c2cnn(-c3ccccc3)c2ncn1/N=C/c1ccncc1`: the inhibition is 5% (inactive). Next, `CN(C)CCCn1c(N)c(C#N)c2nc(C#N)c(C#N)nc21`: 0% (inactive); `CN1CCN(C(=O)CN(Cc2ccc(Cl)cc2)S(C)(=O)=O)CC1`: 4% (inactive). Next, `COc1ccc(C2c3c(oc4ccccc4c3=O)C(=O)N2c2ccc(C)cn2)cc1OC` (stereo not given): 0% (inactive). To `Cc1ccc(/C=N/n2nnnc2N)o1` belongs 0% (inactive); to `CCOC(=O)C1CCN(C(C)=C2C(=O)c3ccccc3C2=O)CC1`, 2% (inactive). As for `COC(=O)CSC1=C(C#N)C(c2ccc(F)cc2)CC(=O)N1` (stereo not given), the inhibition is 0% (inactive).

For the molecule `Clc1ccc(Cl)c(-c2ccc(/C=N/c3ncn[nH]3)o2)c1`, the inhibition is 4% (inactive). Next, `CCCS(=O)(=O)N1CCN(Cc2ccc(OCc3ccccc3)c(OC)c2)CC1`: 4% (inactive); `Cc1cc(NC(=O)CCCC(=O)Nc2ccc(F)cc2)no1`: 4% (inactive). For the molecule `O=C(CN1CCN(c2nc(-c3ccc(F)cc3)cs2)CC1)NCc1ccc2c(c1)OCO2`, the inhibition is 5% (inactive).

Take `COc1ccc(C2C(C(=O)N3CCCC3)c3cc(OC)c(OC)cc3C(=O)N2C)cc1` (stereo not given): the inhibition was 0% (inactive).

As for `Cn1c(SCC(N)=O)nnc1C1CCN(C(=O)NCc2ccccc2)CC1`, the inhibition is 0% (inactive). As for `CCOc1ccc(Cc2nn[nH]n2)cc1`, the inhibition is 1% (inactive). To `CCCCC1C(=O)N(c2ccccc2)N(c2ccccc2)C1=O` belongs 0% (inactive); to `CC(C)OC(=O)C(CC(=O)O)NCc1ccccc1` (stereo not given), 1% (inactive); to `CCOc1ccc(S(=O)(=O)N2CCN(C(=O)c3cccn3C)CC2)cc1`, 0% (inactive). For `Cn1c(=O)c2c(ncn2CCO)n(C)c1=O`, the inhibition was 1% (inactive). Take `O=C(NCC1CCCO1)C1CCCN(Cc2cnn(-c3ccccc3)c2-n2cccc2)C1` (stereo not given): the inhibition was 0% (inactive). Take `O=C(Nc1ccc(F)cc1)N(Cc1ccco1)Cc1cc2cc3c(cc2[nH]c1=O)OCO3`: the inhibition is 0% (inactive). Consider `CN(Cc1nc(-c2ccncc2)no1)S(=O)(=O)c1ccc(Cl)cc1`, for which the inhibition was 0% (inactive).

With `COC(=O)Cn1ncc2c(C)n(Cc3ccccc3)c(C)c2c1=O`, the inhibition is 2% (inactive).

Consider `Oc1cc(NCc2cccnc2)ccc1-c1nc2ccccc2o1`, for which the inhibition is 0% (inactive).

As for `Cc1cccc2c1N(CC(=O)OC(C)C)C(=O)C2=O`, the inhibition was 0% (inactive). To `COC(=O)CC1SC(=O)NC1=O` (stereo not given) belongs 0% (inactive); to `CCOc1ccc(C2C(C#N)=C(N)Oc3cc(C)n(CCN(C)C)c(=O)c32)cc1OCC` (stereo not given), 0% (inactive); to `COc1ccccc1OCc1ccc(C(=O)Nc2ccncc2)o1`, 2% (inactive). Next, `Cc1oc(-c2ccc(Cl)cc2)nc1CS(=O)CC(=O)NCCCN(C)C1CCCCC1` (stereo not given): 0% (inactive); `Cc1ccc(NC(=O)CNc2cccc(C)c2C)c(C)c1`: 0% (inactive); `CS(=O)(=O)NCc1nnc(SCC(=O)NC2CCCCC2)n1-c1ccc(F)cc1`: 0% (inactive). As to `C=CCn1c(SCc2ccc(C#N)cc2)nnc1-c1cccc(Cl)c1`, the inhibition was 1% (inactive). On to `COc1ccccc1C(=O)N1CCN(C(=O)COc2cccc(C)c2)CC1`, for which the inhibition is 3% (inactive).

For the molecule `COc1ccc2c(c1)[nH]c1c(=O)n(CC3CCCO3)cnc12` (stereo not given), the inhibition is 1% (inactive).

On to `O=C(N1CCN(Cc2ccccc2)CC1)C12CC3CC(CC(C3)C1)C2`, for which the inhibition was 0% (inactive). To `COc1ccc(/C=N/n2c(=O)[nH]c3c([nH]c4ccc(C)cc43)c2=O)cc1CN1CCOCC1` belongs 2% (inactive); to `Cc1oc(-c2ccccc2F)nc1CS(=O)(=O)CC(=O)NCc1ccco1`, 0% (inactive).

For the origin of these results see PubChem BioAssay.
